Experimental data from the supplement of paper PMC11732987, “Enantioselective OTUD7B fragment discovery through chemoproteomics screening and high-throughput optimisation” (Communications Chemistry, 2025).

What was measured:
Test in all cases: log2 ratio of Biotin-Ahx-Ub-VS probe labelling (fragment/DMSO); higher = less target engagement (more negative = stronger competition), active = hit call of the paper (q ≤ 0.05, log2 ratio ≤ -1)
Settings in all cases: compound concentration: 200 uM; treatment time: 3 h
[1] = target: USP34 (UniProt Q70CQ2)
How it was run: (§1)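 Labelling with Biotin-Ahx-Ub-VS (0.5 µM final, 1 h) followed a 3 h triplicate treatment of HEK293T lysate (495 µg per sample, Tris/CHAPS/IGEPAL buffer with protease inhibitors) with fragment at 200 µM or vehicle. Labelled DUBs were NeutrAvidin-enriched, digested with LysC and trypsin, and run by diaPASEF LC-MS/MS. The values, average log2 fragment/vehicle ratios by unpaired t-test, come from global-median-normalised Spectronaut label-free quantities. Proteins with ≥2 unique peptides were used.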

[2] = target: T1, USP36 (UniProt Q9P275)
T1 sequence (whole entry): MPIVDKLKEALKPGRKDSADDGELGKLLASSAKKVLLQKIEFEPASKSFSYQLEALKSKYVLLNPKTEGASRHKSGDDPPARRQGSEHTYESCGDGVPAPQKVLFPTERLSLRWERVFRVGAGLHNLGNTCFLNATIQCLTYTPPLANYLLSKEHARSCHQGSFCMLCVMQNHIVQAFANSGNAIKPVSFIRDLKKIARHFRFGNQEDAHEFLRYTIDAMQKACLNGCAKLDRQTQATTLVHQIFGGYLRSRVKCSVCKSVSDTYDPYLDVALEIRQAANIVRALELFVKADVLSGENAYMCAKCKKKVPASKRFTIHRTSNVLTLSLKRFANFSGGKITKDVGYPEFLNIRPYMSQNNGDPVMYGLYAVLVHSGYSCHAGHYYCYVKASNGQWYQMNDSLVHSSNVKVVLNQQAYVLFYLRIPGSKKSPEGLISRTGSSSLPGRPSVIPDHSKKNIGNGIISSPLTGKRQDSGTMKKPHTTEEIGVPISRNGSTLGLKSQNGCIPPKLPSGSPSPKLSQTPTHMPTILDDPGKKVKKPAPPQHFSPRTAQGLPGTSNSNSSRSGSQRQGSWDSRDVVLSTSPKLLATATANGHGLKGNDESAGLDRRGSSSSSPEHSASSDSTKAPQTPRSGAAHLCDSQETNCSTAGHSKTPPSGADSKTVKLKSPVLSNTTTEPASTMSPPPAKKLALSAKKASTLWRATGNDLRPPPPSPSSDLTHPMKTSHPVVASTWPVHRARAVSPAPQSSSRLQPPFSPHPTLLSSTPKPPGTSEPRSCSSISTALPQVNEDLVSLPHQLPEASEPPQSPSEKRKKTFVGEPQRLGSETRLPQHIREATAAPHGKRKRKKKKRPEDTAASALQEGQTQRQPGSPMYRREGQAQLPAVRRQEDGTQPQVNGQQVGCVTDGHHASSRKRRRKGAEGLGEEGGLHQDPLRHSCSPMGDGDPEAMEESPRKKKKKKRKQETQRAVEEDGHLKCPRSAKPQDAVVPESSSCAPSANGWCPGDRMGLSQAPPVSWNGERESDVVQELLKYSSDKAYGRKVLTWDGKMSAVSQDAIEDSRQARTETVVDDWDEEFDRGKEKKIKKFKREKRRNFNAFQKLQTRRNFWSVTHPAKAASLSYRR
How it was run: as §1

[3] = target: T2, USP38 (UniProt Q8NB14)
T2 sequence (whole entry): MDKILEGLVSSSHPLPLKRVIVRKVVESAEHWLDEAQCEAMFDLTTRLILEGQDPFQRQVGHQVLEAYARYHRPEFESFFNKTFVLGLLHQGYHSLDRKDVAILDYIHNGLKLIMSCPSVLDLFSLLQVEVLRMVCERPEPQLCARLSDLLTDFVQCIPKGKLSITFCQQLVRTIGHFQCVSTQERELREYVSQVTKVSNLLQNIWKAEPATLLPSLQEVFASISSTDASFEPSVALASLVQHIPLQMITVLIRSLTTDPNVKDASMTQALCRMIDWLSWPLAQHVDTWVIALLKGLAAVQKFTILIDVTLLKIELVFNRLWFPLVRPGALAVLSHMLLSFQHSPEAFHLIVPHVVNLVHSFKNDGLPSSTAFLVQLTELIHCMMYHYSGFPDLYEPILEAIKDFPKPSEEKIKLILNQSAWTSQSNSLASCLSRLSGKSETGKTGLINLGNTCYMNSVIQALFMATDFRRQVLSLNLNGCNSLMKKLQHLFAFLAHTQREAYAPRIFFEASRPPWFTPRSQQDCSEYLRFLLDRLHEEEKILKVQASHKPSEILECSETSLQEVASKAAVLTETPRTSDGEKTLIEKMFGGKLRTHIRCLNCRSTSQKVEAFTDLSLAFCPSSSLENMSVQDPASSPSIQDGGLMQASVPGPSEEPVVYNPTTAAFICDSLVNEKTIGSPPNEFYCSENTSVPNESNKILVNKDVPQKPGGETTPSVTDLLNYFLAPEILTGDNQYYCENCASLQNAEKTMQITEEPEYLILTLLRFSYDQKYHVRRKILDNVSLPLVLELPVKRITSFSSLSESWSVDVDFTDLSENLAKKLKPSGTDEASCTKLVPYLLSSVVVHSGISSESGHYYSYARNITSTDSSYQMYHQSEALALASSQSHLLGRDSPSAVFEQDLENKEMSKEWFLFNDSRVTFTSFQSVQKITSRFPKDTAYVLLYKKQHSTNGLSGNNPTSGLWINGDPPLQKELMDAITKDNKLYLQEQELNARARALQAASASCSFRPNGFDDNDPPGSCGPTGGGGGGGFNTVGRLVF
How it was run: as §1

[4] = target: T3, USP39 (UniProt Q53GS9)
T3 sequence (whole entry): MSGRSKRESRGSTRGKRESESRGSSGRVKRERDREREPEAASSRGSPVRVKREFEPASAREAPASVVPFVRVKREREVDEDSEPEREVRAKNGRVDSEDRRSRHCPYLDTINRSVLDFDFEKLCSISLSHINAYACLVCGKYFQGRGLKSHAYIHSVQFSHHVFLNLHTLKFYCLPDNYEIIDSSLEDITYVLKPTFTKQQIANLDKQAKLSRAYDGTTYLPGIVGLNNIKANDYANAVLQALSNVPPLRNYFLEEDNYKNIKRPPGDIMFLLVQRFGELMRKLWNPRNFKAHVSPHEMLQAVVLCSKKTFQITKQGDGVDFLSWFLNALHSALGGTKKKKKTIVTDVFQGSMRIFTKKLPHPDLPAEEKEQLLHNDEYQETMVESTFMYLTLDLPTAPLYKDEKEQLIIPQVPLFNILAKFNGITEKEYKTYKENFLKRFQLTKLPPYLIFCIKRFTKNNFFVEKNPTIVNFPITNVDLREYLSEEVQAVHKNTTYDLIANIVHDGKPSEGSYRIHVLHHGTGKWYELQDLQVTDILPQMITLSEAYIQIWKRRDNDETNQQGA
How it was run: as §1

[5] = target: T4, USP4 (UniProt Q13107)
T4 sequence (whole entry): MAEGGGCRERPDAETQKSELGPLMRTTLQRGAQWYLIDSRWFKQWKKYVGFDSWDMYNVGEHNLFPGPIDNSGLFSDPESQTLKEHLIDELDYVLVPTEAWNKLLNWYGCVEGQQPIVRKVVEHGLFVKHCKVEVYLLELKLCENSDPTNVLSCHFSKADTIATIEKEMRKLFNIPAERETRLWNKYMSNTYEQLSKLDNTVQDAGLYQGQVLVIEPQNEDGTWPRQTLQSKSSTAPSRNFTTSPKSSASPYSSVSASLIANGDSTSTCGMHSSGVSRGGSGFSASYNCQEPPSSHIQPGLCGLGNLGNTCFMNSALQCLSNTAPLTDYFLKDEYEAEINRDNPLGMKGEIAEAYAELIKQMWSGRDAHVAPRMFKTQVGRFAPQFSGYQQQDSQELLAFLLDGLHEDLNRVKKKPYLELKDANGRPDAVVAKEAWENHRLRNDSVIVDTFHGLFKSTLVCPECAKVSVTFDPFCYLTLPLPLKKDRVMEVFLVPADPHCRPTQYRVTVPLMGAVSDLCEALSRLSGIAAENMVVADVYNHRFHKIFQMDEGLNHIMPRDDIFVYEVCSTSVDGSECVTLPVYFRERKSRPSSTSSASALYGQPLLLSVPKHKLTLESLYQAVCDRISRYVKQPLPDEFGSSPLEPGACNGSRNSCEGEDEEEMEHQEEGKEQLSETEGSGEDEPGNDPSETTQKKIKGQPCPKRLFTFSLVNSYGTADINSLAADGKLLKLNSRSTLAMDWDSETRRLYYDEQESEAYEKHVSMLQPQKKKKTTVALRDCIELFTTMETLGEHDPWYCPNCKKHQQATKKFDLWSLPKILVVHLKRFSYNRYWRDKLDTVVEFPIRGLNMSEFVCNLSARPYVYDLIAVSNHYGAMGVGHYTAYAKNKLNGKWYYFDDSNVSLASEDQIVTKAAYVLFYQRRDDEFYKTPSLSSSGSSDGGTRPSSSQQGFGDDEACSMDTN
How it was run: as §1

Measured: log2 ratio of Biotin-Ahx-Ub-VS probe labelling

Sequence of USP34 (Q70CQ2 whole entry, the tested form may be a part): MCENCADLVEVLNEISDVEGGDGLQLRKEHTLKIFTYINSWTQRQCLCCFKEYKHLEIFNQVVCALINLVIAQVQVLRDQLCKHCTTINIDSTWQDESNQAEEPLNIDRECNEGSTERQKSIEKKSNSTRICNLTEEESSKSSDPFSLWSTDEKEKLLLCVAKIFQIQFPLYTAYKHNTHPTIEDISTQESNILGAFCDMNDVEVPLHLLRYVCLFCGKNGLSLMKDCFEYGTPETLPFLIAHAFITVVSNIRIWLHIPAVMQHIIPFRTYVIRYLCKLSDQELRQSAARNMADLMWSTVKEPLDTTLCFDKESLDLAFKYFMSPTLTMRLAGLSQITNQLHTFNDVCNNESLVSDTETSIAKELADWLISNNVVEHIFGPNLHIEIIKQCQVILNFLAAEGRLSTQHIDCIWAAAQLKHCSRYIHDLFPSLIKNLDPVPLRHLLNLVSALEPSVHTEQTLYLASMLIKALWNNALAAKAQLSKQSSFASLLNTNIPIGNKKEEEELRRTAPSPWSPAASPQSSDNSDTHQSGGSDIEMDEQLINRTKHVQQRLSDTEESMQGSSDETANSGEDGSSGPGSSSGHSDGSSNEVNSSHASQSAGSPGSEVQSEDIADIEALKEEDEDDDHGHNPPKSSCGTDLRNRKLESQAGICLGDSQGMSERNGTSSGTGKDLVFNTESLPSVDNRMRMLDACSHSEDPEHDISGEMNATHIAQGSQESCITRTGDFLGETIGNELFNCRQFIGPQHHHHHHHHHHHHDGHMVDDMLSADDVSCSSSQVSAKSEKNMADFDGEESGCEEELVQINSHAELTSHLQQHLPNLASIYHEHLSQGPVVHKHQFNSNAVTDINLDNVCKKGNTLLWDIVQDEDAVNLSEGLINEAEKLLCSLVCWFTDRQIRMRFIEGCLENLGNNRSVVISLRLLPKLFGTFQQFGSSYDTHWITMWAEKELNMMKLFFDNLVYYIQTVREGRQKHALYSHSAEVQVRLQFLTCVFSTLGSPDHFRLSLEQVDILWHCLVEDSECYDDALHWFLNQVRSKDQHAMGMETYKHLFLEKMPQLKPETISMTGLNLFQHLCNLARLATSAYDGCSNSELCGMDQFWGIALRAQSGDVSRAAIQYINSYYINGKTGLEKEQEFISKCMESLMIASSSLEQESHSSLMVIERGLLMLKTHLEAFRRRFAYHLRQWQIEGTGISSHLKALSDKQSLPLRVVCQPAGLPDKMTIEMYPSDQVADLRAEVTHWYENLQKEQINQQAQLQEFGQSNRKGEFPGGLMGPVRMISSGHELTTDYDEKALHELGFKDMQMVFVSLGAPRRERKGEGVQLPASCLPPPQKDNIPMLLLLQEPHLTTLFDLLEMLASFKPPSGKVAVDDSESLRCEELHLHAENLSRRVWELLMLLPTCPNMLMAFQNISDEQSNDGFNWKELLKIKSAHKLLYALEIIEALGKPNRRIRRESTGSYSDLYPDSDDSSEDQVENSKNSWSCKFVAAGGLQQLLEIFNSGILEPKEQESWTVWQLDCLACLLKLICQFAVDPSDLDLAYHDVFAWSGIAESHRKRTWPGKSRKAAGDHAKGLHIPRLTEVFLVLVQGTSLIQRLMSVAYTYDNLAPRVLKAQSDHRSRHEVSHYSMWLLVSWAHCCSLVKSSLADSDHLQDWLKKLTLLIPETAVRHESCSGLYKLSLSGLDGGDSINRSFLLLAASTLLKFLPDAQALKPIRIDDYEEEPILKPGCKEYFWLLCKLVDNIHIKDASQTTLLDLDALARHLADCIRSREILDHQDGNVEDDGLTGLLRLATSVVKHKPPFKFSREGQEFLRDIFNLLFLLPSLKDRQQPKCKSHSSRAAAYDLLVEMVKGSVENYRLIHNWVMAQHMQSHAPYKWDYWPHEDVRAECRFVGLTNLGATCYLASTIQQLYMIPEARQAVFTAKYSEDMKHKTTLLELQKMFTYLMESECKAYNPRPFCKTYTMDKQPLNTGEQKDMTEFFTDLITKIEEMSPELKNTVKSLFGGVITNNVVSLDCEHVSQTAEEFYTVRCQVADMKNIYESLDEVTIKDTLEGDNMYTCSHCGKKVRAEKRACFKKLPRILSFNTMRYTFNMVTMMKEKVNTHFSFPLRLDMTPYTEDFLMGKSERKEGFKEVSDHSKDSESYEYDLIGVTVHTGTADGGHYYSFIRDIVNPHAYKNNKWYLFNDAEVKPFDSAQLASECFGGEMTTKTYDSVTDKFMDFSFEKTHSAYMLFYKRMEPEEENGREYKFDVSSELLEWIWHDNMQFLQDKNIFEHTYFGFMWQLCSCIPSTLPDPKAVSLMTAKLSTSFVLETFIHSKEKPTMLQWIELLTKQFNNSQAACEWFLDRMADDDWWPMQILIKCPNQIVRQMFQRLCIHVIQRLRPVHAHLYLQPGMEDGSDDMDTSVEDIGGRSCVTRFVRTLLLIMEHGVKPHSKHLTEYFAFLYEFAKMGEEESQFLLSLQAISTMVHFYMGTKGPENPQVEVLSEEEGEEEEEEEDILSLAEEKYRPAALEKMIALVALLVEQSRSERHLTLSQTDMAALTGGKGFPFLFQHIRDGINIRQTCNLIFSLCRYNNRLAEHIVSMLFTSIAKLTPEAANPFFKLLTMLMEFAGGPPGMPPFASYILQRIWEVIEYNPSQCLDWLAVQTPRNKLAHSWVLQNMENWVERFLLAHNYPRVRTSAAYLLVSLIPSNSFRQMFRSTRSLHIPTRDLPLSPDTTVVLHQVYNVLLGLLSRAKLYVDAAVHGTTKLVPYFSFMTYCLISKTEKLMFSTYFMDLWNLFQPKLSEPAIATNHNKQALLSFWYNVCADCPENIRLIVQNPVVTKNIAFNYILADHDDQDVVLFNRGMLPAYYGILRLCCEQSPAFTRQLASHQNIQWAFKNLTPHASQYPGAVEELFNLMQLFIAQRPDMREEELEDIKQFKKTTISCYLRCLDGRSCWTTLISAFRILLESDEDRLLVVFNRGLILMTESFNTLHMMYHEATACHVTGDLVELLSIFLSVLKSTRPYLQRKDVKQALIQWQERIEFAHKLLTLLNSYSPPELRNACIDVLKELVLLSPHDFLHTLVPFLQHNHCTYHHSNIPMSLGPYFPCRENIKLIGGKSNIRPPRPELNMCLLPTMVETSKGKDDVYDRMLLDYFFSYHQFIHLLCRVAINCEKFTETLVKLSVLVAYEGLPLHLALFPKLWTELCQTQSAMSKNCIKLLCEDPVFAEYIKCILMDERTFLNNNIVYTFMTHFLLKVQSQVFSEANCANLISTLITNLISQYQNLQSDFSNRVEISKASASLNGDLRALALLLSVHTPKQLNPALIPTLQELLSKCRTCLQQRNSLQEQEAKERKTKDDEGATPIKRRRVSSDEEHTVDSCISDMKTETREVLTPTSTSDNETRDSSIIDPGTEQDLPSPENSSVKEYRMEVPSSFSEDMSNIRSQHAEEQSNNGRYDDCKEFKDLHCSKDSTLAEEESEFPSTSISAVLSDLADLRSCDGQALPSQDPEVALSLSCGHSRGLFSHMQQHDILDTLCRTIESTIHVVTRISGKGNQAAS

Cc1ccc(C)c(NC(=O)CCl)c1
inactive: [1] -0.458 | [2] -0.1 | [3] -0.159 | [4] 0.199 | [5] -0.443
